# Records with an inconclusive call do not appear. A call without a number means that no potency is given here. Calls of active or inactive are those of the source. Calls follow the shape of the dose curve; as a rule, active = well fitted cell-killing curve with a large enough effect in the repeat runs; inconclusive = weak or mixed curves, or effect the other way; inactive = no such curve, though single readings can be large or run the other way.
# Experiment: qHTS assay to identify small molecule agonists of the estrogen receptor alpha (ER-alpha) signaling pathway in the presence of an antagonist - cell viability counter screen (AID 1259386);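 also: cells exposed to compounds for 22 h at 37 °C before the viability read; nearly all actives have a fitted effect of over 30% in size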
# Settings: VM7Luc4E2 viability, CellTiter-Fluor fluorescence, 22 h; series mostly up to 92.4 µM
# Text: National Center for Advancing Translational Sciences [NCATS]
# NIH Chemical Genomics Center [NCGC]
# U.S. Environmental Protection Agency [EPA]
# National Institutes of Environmental Health Sciences [NIEHS]
# National Toxicology Program [NTP]
# U.S. Food and Drug Administration [FDA]
# Estrogen receptor (ER), a member of nuclear hormone receptor plays an important role in development, metabolic homeostasis and reproduction. Two subtypes of ER, ER-alpha and ER-beta, have similar expression patterns with some uniqueness in both types. Endocrine disrupting chemicals (EDCs) and their interactions with steroid hormone receptors like ER causes disruption of normal endocrine function. Therefore, it is important to understand the effect of environmental chemicals in ER signaling pathway. For identifying ER agonists, VM7Luc4E2 cell line has been used in the current assay.
# VM7Luc4E2 cell line (provided by Denison MS, University of California) endogenously expresses full-length ER-alpha and is stably transfected with a plasmid containing four estrogen responsive elements (ERE) upstream of a luciferase reporter gene. This current screening for measuring luciferase reporter gene activity using VM7Luc4E2 cells against Tox21 10K library collection is a confirmation study on agonist mode screening in presence of ER-antagonist (ICI-182,780) at 10.0nM final concentration. The cytotoxicity of the compounds was tested in parallel by measuring the cell viability using CellTiter-Fluor assay system (Promega, Madison, WI) in the same wells.
# Tox21 Assay Protocol Summary:
# VM7Luc4E2 cells were cultured in phenol red free assay medium containing 10% charcoal stripped FBS for 5 days prior to the assay. The cells were dispensed at 4,000 cells in 4uL of assay medium per well into white wall/solid-bottom 1536-well plates (Corning Life Sciences, Corning, NY) using a Multidrop Combi (Thermo Fisher Scientific Inc., Waltham, MA) dispenser. After the assay plates were incubated at 37C and 5% CO2 for 24hr, 1uL of 10.0nM (final concentration) ICI-182,780 or assay buffer was added using two separate tips of Flying Reagent Dispenser (FRD, Aurora Discovery, San Diego, CA). Then 23nL of compounds dissolved in DMSO at 15 concentrations and positive controls or DMSO only was transferred to the assay plates by a Pintool station (Wako, San Diego, CA). The assay plates were incubated at 37C and 5% CO2 for 22hr. After 21hr incubation at 37C, 1uL/well CellTiter-Fluor reagent (Promega Corporation, Madison, WI) was added to each well using FRD and after 1hr incubation at 37C and 5% CO2, the fluorescence signal was measured on ViewLux plate reader (PerkinElmer, Shelton, CT).
# Potency is read from the fitted curve at half-maximal effect.
row,SMILES,Potency
1,C[C@H](CCC(=O)O)[C@H]1CC[C@H]2[C@@H]3CC[C@@H]4C[C@H](O)CC[C@]4(C)[C@H]3C[C@H](O)[C@]12C,inactive
2,C1CCCNCCC1,inactive
3,Cc1oc2c(NC(=O)c3c(Cl)cccc3Cl)cccc2c1C(C)(C)O,inactive
4,Clc1ccc2c(c1)CCc1cccnc1C2=C1CCNCC1,inactive
5,CC(C)O.CC(C)O.CCOC(=O)/C=C(\C)O.CCOC(=O)/C=C(\C)O.[Ti],inactive
6,CCOC(=O)COC(=O)c1cc(Oc2ccc(C(F)(F)F)cc2Cl)ccc1[N+](=O)[O-],inactive
7,OCc1cc(C(O)CNCCCCCCOCCCCc2ccccc2)ccc1O (stereo not given),11.9 µM (active)
8,CC(C)(C)Cl,inactive
9,CCOC(=O)C1=C[C@]2(CC)CCCN3CCc4c(n1c1ccccc41)[C@@H]32,inactive
10,O=P(O)(OCc1ccccc1)OCc1ccccc1,inactive
11,OCCNCc1ccccc1,inactive
12,CCOC(=O)C(O)c1ccccc1 (stereo not given),inactive
13,NCC(=O)CCC(=O)O,inactive
14,Cc1ccc(C(C)OC(=O)C2(C)CCC(C(=O)O)C2(C)C)cc1 (stereo not given),inactive
15,CN1CCN(C(c2ccccc2)c2ccccc2)CC1,inactive
16,C/C=C/C=C/CO,inactive
17,Nc1ccccc1S(=O)(=O)c1ccccc1,inactive
18,C=C(C)C(=O)OCC,inactive
19,CCOc1ccc(O)cc1,inactive
20,CNCCCCOc1ccccc1Cc1ccccc1,inactive

row,SMILES,Potency
1,CC(=O)c1cccc([N+](=O)[O-])c1,inactive
2,Nc1ncn([C@H]2C[C@H](O)[C@@H](CO)O2)c(=O)n1,inactive
3,CN(C)CCN(Cc1ccc(Cl)cc1)c1ccccn1,inactive
4,CC/C=C\CCOC(=O)CC,inactive
5,O=C(NCCO[N+](=O)[O-])c1cccnc1,inactive
6,Nc1ccc(S(=O)(=O)Nc2ccccc2)cc1,inactive
7,CCC(C)(C)CC,inactive
8,CC1=CC=C(C(C)C)CC1,inactive
9,C[N+](C)(C)CCOC(=O)CCC(=O)OCC[N+](C)(C)C,inactive
10,CC(=O)[O][Al][O]C(C)=O,inactive
11,COc1ccc(C(=O)c2ccc(OC)cc2O)c(O)c1,inactive
12,CCCCCCCCCc1ccc(OCCOCCO)cc1,22.8 µM (active)
13,Nc1cc(C(=O)O)c(O)c(S(=O)(=O)O)c1,inactive
14,c1cc(CCCc2ccncc2)ccn1,inactive
15,CCC(CC)Nc1ccc(C)c(C)c1,inactive
16,NC(=O)C(c1ccccc1)(c1ccccc1)[C@@H]1CCN(CCc2ccc3c(c2)CCO3)C1,inactive
17,C=C(C)C(=O)OCCO,inactive
18,Cc1ccc(N=Nc2c(O)c(C(=O)O)cc3ccccc23)c(S(=O)(=O)O)c1,23.6 µM (active)
19,Nc1c(CC(=O)O)cccc1C(=O)c1ccc(Br)cc1,inactive
20,CCCCCCCN,inactive
